Bioassay records from PubChem BioAssay.
ATXN viability: viability counter-screen for ATXN expression inhibitors; S2 cells (HEK-293 line with an ATXN2-luciferase reporter) viability, CellTiter-Fluor protease fluorescence, 24 h; Potency, µM (series often up to 56.7 µM), usual class: cytotoxic; 0.49% of 400,000 active; AID 651635; also: nearly all actives have a fitted effect of over 40% in size
TDP1 cell CPT: DT40-hTDP1 cell growth loss with CPT; chicken DT40 Tdp1-/-;hTDP1 cells + 20 nM CPT, ATP luminescence, 48 h; Potency, µM (titrated, usually from 46.2 µM), for inactives: top-dose activity change, negative = growth inhibition, actives largely listed as inhibitors; 12% of 420,000 active; also: % is scaled to controls: 0 for no effect and ±100 for the full control effect; nearly all actives have a fitted effect of over 55% in size
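Cell growth measured by CellTiter-Glo luminescence after a minimum 48 h, 37 C compound exposure with 20 nM CPT in Tdp1-knockout DT40 cells stably expressing hTDP1, seeded 400/well; qHTS titration format.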
TGFb inhibitor: blocks TGF-b signaling; HepG2 CAGA-GFP TGF-b/SMAD3 reporter, GFP fluorescence, 18 h; TGF-beta stimulated, 500 pg/mL final; Potency, µM (doses to about 46.1 µM), for the others: top-dose activity, negative = inhibition, hits mostly inhibitors; 1.2% of 410,000 active; AID 588855; also: % is scaled to controls: 0 for no effect and ±100 for the full control effect; nearly all actives have a fitted effect of over 65% in size
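HEPG2 CAGA-GFP cells (1000/well, DMEM with 1% FBS) were pre-incubated 2 h at 37 degrees C, given compound by pin tool, then stimulated with TGF-beta at 500 pg/mL final for 18 h before per-cell GFP fluorescence imaging.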
TDP1 cell noCPT: qHTS for Inhibitors of human tyrosyl-DNA phosphodiesterase 1 (TDP1): qHTS in cells in absence of CPT; DT40 Tdp1-/- hTDP1 cells, no CPT, ATP luminescence, 48 h; Potency, µM (titrated, usually from 46.2 µM), for inactives: top-dose activity change, negative = growth inhibition, usual class: inhibitors; 15% of 420,000 active; AID 686978, 2013; also: % is scaled to controls: 0 for no effect and ±100 for the full control effect; nearly all actives have a fitted effect of over 55% in size
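No-CPT arm: Tdp1-/-;hTDP1 DT40 cells (400/well) plus compounds, incubated ≥48 hr at 37 °C. Readout CellTiter-Glo luminescence.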
ATXN2 expr inh: ATXN2 expression inhibition. HEK-293 ATXN2-luciferase reporter, luminescence, 24 h. Potency, µM (top dose mostly 57 µM), for the others: at the top dose activity change, negative = inhibition, most hits filed as inhibitors. 0.72% of 360,000 active; also: % is scaled to controls: 0 for no effect and ±100 for the full control effect; nearly all actives have a fitted effect of over 55% in size
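ATXN2-luciferase reporter cells (luciferase flanked by upstream and downstream ATXN2 gene portions) were treated 24 h at 37 °C with compounds at up to 57 uM. SteadyGlo luminescence gave expression; GF-AFC fluorescence gave viability.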
HepG2 viability: HepG2 cytotoxicity, counter-screen for TGF-b inhibitors; HepG2 CAGA-GFP viability, ATP luminescence, 18 h; Potency, µM (series often up to 46.1 µM), for the others: at the top dose activity change, negative = cytotoxicity, hits mostly cytotoxic; 0.76% of 410,000 active; AID 588856
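CellTiter-Glo luminescence gave cytotoxicity after 18 hours at 37 degrees C. The cells were HepG2 CAGA-GFP in 1% FBS DMEM, stimulated with 500 pg/mL TGF-beta after compound addition. %Activity was normalised to no-cell wells (complete cell-killing) and DMSO (no toxicity), and curves were fitted and classified.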
* marks the source's active call; other numbers are inactive results. Sampled rows, rich in hits. Any-hit rate of the full collection: about 17%. Calls follow the shape of the dose curve; as a rule, active = well fitted curve in the direction sought with a large enough effect; inconclusive = small, poorly fitted or top-dose-only effect, or another doubt; inactive = no such curve, though single readings can be large; an effect the other way counts as inactive or inconclusive. Potency is read from the fitted curve at half-maximal effect.

CCN(CC(=O)Nc1c(F)cccc1F)C(=O)CNC(=O)c1cccs1 was read as ATXN viability inactive, TDP1 cell CPT 0%, TGFb inhibitor -11%, TDP1 cell noCPT -3%, ATXN2 expr inh -9% and HepG2 viability 1%.
Screening CCN(CC)CCN(C)C1CCC(c2ccccc2)CC1 (stereo unspecified) returned ATXN viability inactive, TDP1 cell CPT 16µM*, TGFb inhibitor -3%, TDP1 cell noCPT 21µM*, ATXN2 expr inh -6% and HepG2 viability -51%.
Screening CC(C)(C)C(=O)N1CCN(c2ccc(NC(=O)c3ccco3)cc2)CC1 returned ATXN viability inactive, TDP1 cell CPT -6%, TGFb inhibitor 18%, TDP1 cell noCPT -20%, ATXN2 expr inh 26% and HepG2 viability 10%.
For Cc1coc2c1C(=O)C(=O)c1c-2ccc2c(C)cccc12 the results were TDP1 cell CPT 2.9µM*, TGFb inhibitor -13%, TDP1 cell noCPT 4.6µM*, ATXN2 expr inh inconclusive and HepG2 viability -18%.
For CC(O)(Cc1cccnc1)c1cccs1 (stereo unspecified) the results were ATXN viability inactive, TDP1 cell CPT 9%, TGFb inhibitor 0%, TDP1 cell noCPT 0%, ATXN2 expr inh 10% and HepG2 viability 2%.
`Cc1ccc(SCc2nc(-c3ccc(C(=O)NCc4ccc(Cl)cc4)cc3)oc2C)cc1` gave ATXN viability inactive, TDP1 cell CPT 15µM*, TGFb inhibitor -2%, TDP1 cell noCPT 9.2µM*, ATXN2 expr inh 1% and HepG2 viability 11%.
`Cc1ccc(NC(=O)C(c2ccccc2)N2CCN(C(=O)c3ccco3)CC2)cc1Cl` (stereo unspecified) gave ATXN viability inactive, TDP1 cell CPT -22%, TGFb inhibitor inconclusive, TDP1 cell noCPT -21% and HepG2 viability -25%.
For CCOC(=O)c1nn(-c2ccccc2)c(C#N)c1NC(=O)c1nn(CC)cc1Br the results were ATXN viability inactive, TDP1 cell CPT 15µM*, TGFb inhibitor inconclusive, TDP1 cell noCPT 18µM*, ATXN2 expr inh -8% and HepG2 viability -34%.
`COc1cccc(N(C(=O)CS(=O)CC(=O)Nc2ccc(F)cc2)C(C(=O)NC2CCCCC2)c2cccs2)c1` (stereo unspecified) gave ATXN viability inconclusive, TDP1 cell CPT inconclusive, TGFb inhibitor 0%, TDP1 cell noCPT inconclusive, ATXN2 expr inh 7% and HepG2 viability -24%.
`Cc1ccc(NC(=O)c2cc(S(=O)(=O)N3CCc4ccccc43)cn2C)cc1C` gave ATXN viability inactive, TDP1 cell CPT inconclusive, TGFb inhibitor inconclusive, TDP1 cell noCPT inconclusive, ATXN2 expr inh -7% and HepG2 viability -9%.
For CCCC1OC(c2ccco2)OCC1CC (stereo unspecified) the results were ATXN viability inactive, TDP1 cell CPT -29%, TGFb inhibitor -6%, TDP1 cell noCPT -23%, ATXN2 expr inh 1% and HepG2 viability -15%.
For CC(=O)Nc1cccc(-c2csc(Nc3ccc(Cl)cn3)n2)c1 the results were ATXN viability inconclusive, TDP1 cell CPT 23µM*, TGFb inhibitor inconclusive, TDP1 cell noCPT inconclusive and HepG2 viability -36%.
NC(N)=N/N=C/c1ccc2cccc(OCc3ccccc3)c2n1 was read as ATXN viability inconclusive, TDP1 cell CPT 9.2µM*, TGFb inhibitor inconclusive, TDP1 cell noCPT 7.3µM*, ATXN2 expr inh 30µM* and HepG2 viability -84%.
For Cc1ccc(C(=O)Nc2cccc(O)c2)cc1S(=O)(=O)N1CCCCCC1 the results were ATXN viability inconclusive, TDP1 cell CPT 29µM*, TGFb inhibitor inconclusive, TDP1 cell noCPT 1.2µM*, ATXN2 expr inh 2% and HepG2 viability 0%.
COc1ccc2c(c1OC)C(=O)OC2N1C(=O)CC[C@H]1C(=O)NCC1CCCO1 (stereo partly specified) was read as ATXN viability inactive, TDP1 cell CPT 18%, TGFb inhibitor 9%, TDP1 cell noCPT 6%, ATXN2 expr inh 7% and HepG2 viability 8%.
`CNC(=S)NCc1ccc2[nH]c(C)cc2c1` gave ATXN viability inactive, TDP1 cell CPT 2%, TGFb inhibitor 26%, TDP1 cell noCPT -13% and HepG2 viability 27%.
CC[C@]12c3[nH]c4ccccc4c3CCN1C(=O)C(CC(=O)NCc1cccc(C(F)(F)F)c1)C[C@@H]2C(=O)N1CCN(C(=O)C2CC2)CC1 (stereo partly specified) was read as ATXN viability inactive, TDP1 cell CPT inconclusive, TGFb inhibitor inconclusive, TDP1 cell noCPT 23µM*, ATXN2 expr inh -1% and HepG2 viability -21%.
For Cc1ccc(-c2[nH]ncc2CNCc2ccc(CN(C)C)cc2)cc1 the results were TDP1 cell CPT 13µM*, TGFb inhibitor -1%, TDP1 cell noCPT 22µM* and HepG2 viability 1%.
O=C(c1c[nH]c(C(=O)C(Cl)(Cl)Cl)c1)c1ccccc1F was read as ATXN viability inactive, TDP1 cell CPT inconclusive, TGFb inhibitor -6%, TDP1 cell noCPT inconclusive, ATXN2 expr inh -2% and HepG2 viability -18%.
Screening Cc1ccc(C(=O)CSc2nnc3ccccn23)c(C)c1 returned ATXN viability inactive, TDP1 cell CPT 11%, TGFb inhibitor inconclusive, TDP1 cell noCPT 0%, ATXN2 expr inh -17% and HepG2 viability -28%.
`Cn1ccc2c(-c3cccnc3)cc3c(c21)C1CCC3O1` (stereo unspecified) gave ATXN viability inactive, TDP1 cell CPT -20%, TGFb inhibitor -25%, TDP1 cell noCPT -14%, ATXN2 expr inh -38% and HepG2 viability 0%.
Screening CNC(=S)N/N=C/c1c(C)nn(-c2ccc(F)cc2)c1Cl returned ATXN viability inconclusive, TDP1 cell CPT inconclusive, TGFb inhibitor -4%, TDP1 cell noCPT 15µM*, ATXN2 expr inh -23% and HepG2 viability -11%.
Screening O=c1[nH]c2ccc(NCc3ccccc3OCc3ccc(Cl)cc3)cc2[nH]1 returned ATXN viability inconclusive, TDP1 cell CPT 23µM*, TGFb inhibitor inconclusive, TDP1 cell noCPT inconclusive, ATXN2 expr inh inconclusive and HepG2 viability -30%.
